# Screening data: PubChem, National Center for Advancing Translational Sciences (NCATS)
# HT1080NT lethal – kills 2HG-producing HT-1080-NT fibrosarcoma cells | Potency, µM (titrated, usually from 46.1 µM), for the others: top-dose activity, negative = less viability, most hits filed as cytotoxic | 360,000 tested, 1.6% active | AID 686970 | HT-1080-NT fibrosarcoma viability, CellTiter-Glo ATP luminescence, 48 h;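 also: NT is the 2HG producing partner of a matched IDH1 knockdown line; potency is read from the fitted curve at half-maximal effect; 0% = DMSO-treated cells and -100% = media-only wells without cells; nearly all actives have a fitted effect of over 55% in size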
#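 Viability of the 2HG-overproducing fibrosarcoma line after 48 hours of compound exposure at 37 degrees C was determined by luminescence with CellTiter-Glo, and concentration-effect curves were then fitted and categorized.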
# TDP1 cell noCPT – qHTS for Inhibitors of human tyrosyl-DNA phosphodiesterase 1 (TDP1): qHTS in cells in absence of CPT; DT40 Tdp1-/- hTDP1 cells, no CPT, ATP luminescence, 48 h; Potency, µM (top dose mostly 46.2 µM), inactives show at the top dose activity change, negative = growth inhibition, actives largely listed as inhibitors; 420,000 tested, 15% active; AID 686978, 2013; also: potency is read from the fitted curve at half-maximal effect; nearly all actives have a fitted effect of over 55% in size
#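 Chicken DT40 Tdp1-/- cells complemented with human TDP1, screened without camptothecin (DMSO vehicle only), 400 cells/well. Compounds pin-transferred, cells incubated at 37 °C for at least 48 hr. Growth read as ATP-dependent luminescence (CellTiter-Glo, 30 min at RT).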
# HT1080 IDH1KD tx – kills HT-1080 cells with IDH1 knockdown | 360,000 tested, 2% active | Potency, µM (doses to about 46.1 µM), for the others: top-dose activity, negative = toxicity, most hits filed as cytotoxic | HT-1080 IDH1 knockdown viability, ATP luminescence, 48 h;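 also: potency is read from the fitted curve at half-maximal effect; 0% = DMSO wells and -100% = cell-free medium wells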
#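 Assay cells: HT-1080 with IDH1 knockdown, 750 per well, RPMI/5% FBS. Exposure: 48 h at 37 °C following 2 h pre-incubation. Read: CellTiter-Glo luminescence; fitted concentration-response, curve class assigned.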
# IL1B secr inh – inflammasome signaling inhibition, IL-1 beta readout. THP-1 LPS/ATP IL-1B secretion, AlphaLISA, 16 h; active compounds read low. activity change, % at 57.5 µM. 360,000 tested, 4.7% active; in the data active = activity change below about -50%; inconclusive = mostly about -30% to -49%
#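 Secreted IL-1B measured by AlphaLISA bead assay after 16 h compound exposure of THP-1 cells; compounds (final up to 57.5 uM) added 1 h before LPS (250 ng/mL) and ATP (1.25 mM) stimulation; lower signal means less secretion.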
# DT40 TDP1 CPT – growth inhibition of DT40 Tdp1-/-;hTDP1 cells with camptothecin (screen for TDP1 inhibitors) | 420,000 tested, 12% active | AID 686979 | chicken DT40 Tdp1-/-;hTDP1 cells + 20 nM CPT, ATP luminescence, 48 h | Potency, µM (highest dose often 46.2 µM), for the others: at the highest dose activity change, negative = growth inhibition, actives largely listed as inhibitors; also: potency is read from the fitted curve at half-maximal effect; nearly all actives have a fitted effect of over 55% in size
#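 Cell growth measured by CellTiter-Glo luminescence after a minimum 48 h, 37 C compound exposure with 20 nM CPT in Tdp1-knockout DT40 cells stably expressing hTDP1, seeded 400/well; qHTS titration format.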
# * hit, by the source's call; ? = inconclusive; nt = not tested or not shown; ! = not active in a repeat. Compounds with a hit are over-represented: about 19% of the library has one in this group of screens. Unless noted, calls follow the shape of the dose curve; as a rule, active = well fitted curve in the direction sought with a large enough effect; inconclusive = small, poorly fitted or top-dose-only effect, or another doubt; inactive = no such curve, though single readings can be large; an effect the other way counts as inactive or inconclusive. Unless noted, % is scaled to controls: 0 for no effect and ±100 for the full control effect.
SMILES,HT1080NT lethal,TDP1 cell noCPT,HT1080 IDH1KD tx,IL1B secr inh,DT40 TDP1 CPT
Cc1cc(C(=O)CSc2nnc(CCC(N)=O)n2C)c(C)n1C1CC1,-2.0%,-9.2%,-13.8%,-1.7,-16.7%
Cc1ccc(F)cc1C(=O)N1CCCC(c2cc(C(=O)Nc3ccccc3Cl)no2)C1 (stereo unspecified),?,20.6µM*,-69.7%,23.1,?
COc1cc(OC)c(NS(=O)(=O)c2cccc(C(=O)OCC(=O)NCC3CCCO3)c2)cc1Cl (stereo unspecified),12.4%,-23.9%,11.3%,11.4,?
CC(C(=O)OCC(=O)c1ccc([N+](=O)[O-])cc1)N1C(=O)C2C3C=CC(C3)C2C1=O (stereo unspecified),14.8%,?,9.5%,-55.8*,16.4µM*
Cc1cccc(Nc2nnc(SCC(=O)NC3CCCc4ccccc43)s2)c1C (stereo unspecified),-24.7%,8.2µM*,-21.0%,?,14.6µM*
COc1ccccc1/C=C1/SC(=S)N(CCC(=O)Nc2cccnc2)C1=O,0.7%,?,1.8%,9.0,?
O=C(NC1CCCCC1)C(=S)N1CCOCC1,-2.6%,16.2%,24.7%,4.5,-3.6%
Cc1ccc(NC(=O)CSc2nnc(COc3ccc(Cl)cc3)o2)cc1,nt,1.2%,nt,nt,20.3%
Cc1nn(C)c(C)c1N1C(=O)c2cccc3c(Br)ccc(c23)C1=O,23.1µM*,20.6µM*,?,-96.1*,18.4µM*
COC(=O)c1ccc(NC(=O)c2cn(-c3ccccc3)nc2-c2ccncc2)cc1,-4.3%,?,-9.3%,-0.3,?
O=c1c2ccccc2nc(-c2ccc(Cl)cc2)n1C1CCS(=O)(=O)C1 (stereo unspecified),-0.9%,-28.0%,-5.6%,5.6,-21.3%
COc1ccc(-c2[nH]c(-c3ccccc3)nc2SCC(=O)NC2CCCC2)cc1,-0.6%,20.6µM*,-22.7%,?,23.1µM*
Cc1oc(C)c2c(=O)ccc3c(c12)OC(N)=C(C#N)C3c1ccc(F)cc1 (stereo unspecified),10.4%,?,10.0%,-2.7,?
C#CCN(C[C@@H]1[C@@H](OC(=O)NC2CCCC2)[C@@H](OC(=O)NC2CCCC2)CN(C(=O)OC(C)C)N1C(=O)OC(C)C)S(=O)(=O)c1ccc(C)cc1,-8.5%,20.6µM*,-19.7%,-20.4,?
C#CCNC(=O)C[C@@H]1C[C@@]2(C(=O)OCC)CCCC=C2N(Cc2cccc3ccccc23)C1=O,?,?,-12.8%,43.1,?
O=C1CC(N2C(=O)/C(=C/C=C/c3ccccc3)SC2=S)C(=O)N1c1ccccc1 (stereo unspecified),0.9%,13µM*,9.8%,?,13µM*
COc1ccc(OCC(=O)Nc2cc(NC(=O)c3ccco3)ccc2OC)cc1,-1.7%,?,-7.9%,-54.8*,-15.4%
CCOc1ccc(OCC)c(Nc2cc(C)nc3ncnn23)c1,1.7%,-11.9%,-5.2%,-11.4,1.5%
CCN(c1ccc(Cl)cc1)S(=O)(=O)c1nnc(NC(=O)C(C)C)s1,?,-26.8%,-6.6%,-2.0,5.6%
CC(C)(C)NC(=O)NC(=O)C[n+]1ccc(Cc2ccc([N+](=O)[O-])cc2)cc1,-17.7%,2.06µM*,-23.1%,?,4.11µM*
COc1ccccc1CCNCc1ccc(OC)c(OCc2ccccc2)c1,?,13µM*,?,-99.1*,-92.0%
COc1cccc(/C=C/c2nc(C#N)c(N3CCCCC3)o2)c1,nt,23.1µM*,nt,nt,20.6µM*
CCCCc1oc2ccc(NS(C)(=O)=O)cc2c1C(=O)c1ccc(OCCCN(CCCC)CCCC)cc1,nt,5.96µM*,nt,nt,4.73µM*
CC(C)CC(=O)Nc1ccc2nc(SCC(=O)N3CCOCC3)sc2c1,nt,?,nt,nt,-7.8%
O=C(NCC(c1ccc2c(c1)OCO2)N1CCN(c2ccccc2)CC1)C(=O)Nc1ccc(F)cc1 (stereo unspecified),nt,-22.6%,nt,nt,-6.6%
SMILES,HT1080NT lethal,TDP1 cell noCPT,HT1080 IDH1KD tx,IL1B secr inh,DT40 TDP1 CPT
Cc1ccc(C)c(CN2C(=O)c3ccccc3Sc3ccc(C(=O)NCc4ccc5c(c4)OCO5)cc32)c1,nt,-14.3%,nt,nt,14.9%
N#Cc1ccc[n+](CC(=O)c2ccc(Cl)cc2)c1,-2.9%,-19.7%,-3.5%,-6.2,-10.5%
C=CCN(C(=O)c1csnn1)C(C(=O)NC1CCCC1)c1cccs1 (stereo unspecified),-4.0%,-13.0%,-0.1%,3.5,3.0%
CC1=C(C(=O)N(C(C)C)C(C)C)CC(CC(=O)NCCCN(C)C)C(=O)N1Cc1ccccc1 (stereo unspecified),16.9%,0.1%,11.6%,0.0,-1.2%
COc1ccc(CCNC(=O)c2cc(C3CC3)on2)cc1OC,10.0%,-5.1%,4.9%,5.2,-19.9%
O=C(NC1CCCC1)c1ccc(CSc2nc3ccncc3n2Cc2ccc(F)cc2)cc1,-1.2%,16.4µM*,-12.1%,2.6,?
CCCn1c(N)c(N2CCCCC2)c(=O)n(CC(=O)Nc2ccccc2C(F)(F)F)c1=O,-5.0%,-28.9%,-14.3%,15.7,-22.2%
CCOC(=O)N1CCN(C(=O)c2ccc(Cn3c(=S)[nH]c4ccc(Br)cc4c3=O)cc2)CC1,-3.9%,1.03µM*,11.0%,-63.3*,5.17µM*
CCC(=O)Nc1cccc(C(=O)/C=C/c2cc(Br)ccc2OC)c1,8.2µM*,4.11µM*,8.2µM*,-104.5*,2.91µM*
O=C(Nc1nc2ccccc2n1CCN1CCOCC1)c1ccc(Cn2cc([N+](=O)[O-])cn2)o1,2.6%,-21.3%,4.1%,-7.8,16.4µM*
CCOc1cc(NC(=S)NCCCN2CCOCC2)c(OCC)cc1NC(=O)c1ccc(C)cc1,-8.5%,?,-7.4%,-4.3,0.2%
Cc1ccccc1NC(=O)COC(=O)CCSc1ccccc1,1.2%,-22.8%,-2.3%,36.2,-4.4%
Cc1ccc(C)c(S(=O)(=O)NNC(=O)c2sc(NS(=O)(=O)c3ccccc3)nc2C)c1,-0.9%,-14.4%,-1.7%,22.5,?
C[C@]12c3[nH]c4cc(-c5ccco5)ccc4c3CCN1C(=O)[C@@H](CC(=O)NCc1cccc(C(F)(F)F)c1)C[C@@H]2C(=O)N1CCCCC1,?,25.9µM*,?,-60.1*,?
Cc1ccc(S(=O)(=O)N2CCC(=O)N(CCOC(=O)Nc3ccccc3C)CC2)cc1,0.1%,?,1.0%,-1.8,-26.8%
CN(C)CCOc1ccc2c(c1)C(=O)C(=Cc1ncc([N+](=O)[O-])n1C)C2,23.1µM*,0.13µM*,6.51µM*,-50.7*,0.146µM*
C#CCN1C=CC(=O)[C@@H](O)[C@H]1c1ccccc1Br,8.6%,-3.4%,5.9%,16.3,8.4%
O=S(=O)(CCN1CCN(c2ccccn2)CC1)c1ccc(F)cc1,5.9%,-4.3%,7.0%,0.8,-2.2%
CCCCOCCCNC(=O)C[C@@H]1C[C@@]2(C(=O)OC)CC(C)(C)CC=C2N(Cc2ccco2)C1=O,-1.4%,23.1µM*,-3.1%,-2.1,20.6µM*
CCCN(CC(=O)Nc1cc(Cl)cc(Cl)c1)CC(=O)Nc1ccc(F)c(F)c1F,?,23.1µM*,?,-97.3*,?
